Data: PubChem BioAssay AID1159580 (chemical genetic matrix, 2015)
Values joined by “and” are separate entries in the source; they are usually repeats but may differ in a detail not shown here. Equal values may be shown once. About 2,000 (36%) of roughly 5,500 compounds were called active. Another 18% or so got no clear call; they are omitted. Rule as the data show it: active = normalized growth mostly below about 0.91 (no sharp cut-off); inconclusive = no clear call, values can overlap the other calls; inactive = mostly above about 0.92. This is one part of the list.

Assay: chemical genetic growth profiling, strain panel (AID 1159580);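 also: tested at 20 µM; growth read once vehicle control cultures reached saturation at 30 °C; 1 = growth at the plate median or of vehicle wells; lower values mean less growth of the strain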
Details: S. cerevisiae deletion strains, growth OD
[1] = locus YDR150W, strain NUM1, active compounds read low
[2] = locus YHR030C, strain SLT2, active compounds read low
[3] = locus YHR079C, strain IRE1, active compounds read low
[4] = locus YJL095W, strain BCK1, active compounds read low
[5] = locus YJR066W, strain TOR1, active compounds read low
[6] = locus YLR113W, strain HOG1, active compounds read low
[7] = locus YNL183C, strain NPR1, active compounds read low
[8] = locus YOR231W, strain MKK1, active compounds read low
[9] = locus YPL256C, strain CLN2, active compounds read low

Measured: normalized growth

CC(C)CCCC(C)C1CCC2C3CC(=O)[C@H]4C[C@@H](O)CC[C@]4(C)C3CC[C@]12C (stereo partly drawn)
active: locus YLR262C, strain YPT6 (second series), active compounds read low 0.76
inactive: locus YAL021C, strain ccr4, active compounds read low 0.997 | locus YAL026C, strain drs2, active compounds read low 0.98 | locus YAL030W, strain snc1, active compounds read low 1.01 | locus YBL061C, strain skt5, active compounds read low 1 | locus YBR009C, strain hhf1, active compounds read low 1 | locus YBR021W, strain FUR4, active compounds read low 1.06 | locus YBR023C, strain chs3, active compounds read low 1 | locus YBR171W, strain sec66, active compounds read low 1 | locus YBR229C, strain ROT2, active compounds read low 1.02 | locus YBR231C, strain swc5, active compounds read low 0.975 | locus YBR279W, strain paf1, active compounds read low 1.01 | locus YCL011C, strain gbp2, active compounds read low 1.02 | locus YCL016C, strain dcc1, active compounds read low 1.01 | locus YCL029C, strain bik1, active compounds read low 1.01 | locus YCL061C, strain MRC1, active compounds read low 1.01 | locus YCL069W, strain vba3, active compounds read low 1.03 | locus YCR088W, strain abp1, active compounds read low 1 | locus YDL005C, strain med2, active compounds read low 1.01 | locus YDL035C, strain GPR1, active compounds read low 1.01 | locus YDL040C, strain nat1, active compounds read low 1.01 | locus YDL074C, strain BRE1, active compounds read low 1.05 | locus YDL101C, strain DUN1, active compounds read low 1.02 | locus YDL185W, strain tfp1, active compounds read low 1.07 | locus YDL192W, strain arf1, active compounds read low 1.02 | locus YDR001C, strain nth1, active compounds read low 1.02 | locus YDR069C, strain doa4, active compounds read low 1 | locus YDR101C, strain arx1, active compounds read low 1.01 | locus YDR137W, strain rgp1, active compounds read low 0.908 | [1] 1 | locus YDR159W, strain sac3, active compounds read low 0.963 | locus YDR162C, strain NBP2, active compounds read low 1.04 | locus YDR195W, strain ref2 1.01 | locus YDR297W, strain sur2, active compounds read low 1 | locus YDR318W, strain mcm21, active compounds read low 1.01 | locus YDR334W, strain swr1, active compounds read low 1.02 | locus YDR335W, strain msn5, active compounds read low 1.02 | locus YDR388W, active compounds read low 1.01 | locus YDR392W, strain spt3, active compounds read low 0.942 | locus YDR502C, strain sam2, active compounds read low 1.01 | locus YEL003W, strain gim4, active compounds read low 1.01 | locus YEL037C, strain rad23, active compounds read low 1 | locus YEL061C, strain CIN8 (second series), active compounds read low 1.01 | locus YEL061C, strain CIN8, active compounds read low 1 | locus YER015W, strain faa2, active compounds read low 1 | locus YER016W, strain bim1, active compounds read low 1.01 | locus YER110C, active compounds read low 1 | locus YER111C, strain swi4, active compounds read low 1 | locus YER155C, strain BEM2 (second series), active compounds read low 1.07 | locus YER155C, strain BEM2, active compounds read low 0.997 | locus YER167W, strain BCK2, active compounds read low 1.03 | locus YFR010W, strain ubp6, active compounds read low 1.02 | locus YGL078C, strain dbp3, active compounds read low 1.01 | locus YGL086W, strain mad1, active compounds read low 1.03 | locus YGL167C, strain pmr1, active compounds read low 0.998 | locus YGL173C, strain kem1, active compounds read low 1 | locus YGL227W, strain vid30, active compounds read low 1.01 | locus YGL240W, strain doc1, active compounds read low 0.904 | locus YGL248W, strain PDE1, active compounds read low 1.01 | locus YGL253W, strain hxk2, active compounds read low 1.02 | locus YGR135W, strain pre9, active compounds read low 1 | locus YGR252W, strain gcn5, active compounds read low 1.06 | locus YHR013C, strain ard1, active compounds read low 1.01 | locus YHR027C, strain rpn1, active compounds read low 1.01 | [2] 1.02 and 1.05 | locus YHR079C, strain IRE1 (second series), active compounds read low 0.99 | [3] 1.04 | locus YHR094C, strain hxt1, active compounds read low 1.01 | locus YHR129C, strain ARP1, active compounds read low 1.02 | locus YHR142W, strain chs7, active compounds read low 1.04 | locus YHR200W, strain rpn10, active compounds read low 1.03 | locus YIL066C, strain RNR3, active compounds read low 1.04 | locus YIL073C, strain SPO22, active compounds read low 1.05 | locus YIL125W, strain kgd1, active compounds read low 0.998 | locus YIR030C, strain dcg1, active compounds read low 1.01 | locus YJL092W, strain hpr5, active compounds read low 1.02 | locus YJL095W, strain BCK1 (second series), active compounds read low 1.01 | [4] 1.03 | locus YJL115W, strain asf1, active compounds read low 0.991 | locus YJL129C, strain trk1, active compounds read low 1.04 | locus YJL134W, strain LCB3, active compounds read low 1.01 | locus YJL154C, strain vps35, active compounds read low 1.02 | locus YJL164C, strain tpk1, active compounds read low 1.01 | locus YJL166W, strain qcr8, active compounds read low 1.06 | locus YJL168C, strain set2, active compounds read low 1 | locus YJL187C, strain SWE1 (second series), active compounds read low 1.01 | locus YJL187C, strain SWE1, active compounds read low 1.02 | locus YJR043C, strain POL32, active compounds read low 1.05 | [5] 0.998 | locus YKL009W, strain mrt4, active compounds read low 1.01 | locus YKL068W, active compounds read low 1.02 | locus YKL085W, strain MDH1 (second series), active compounds read low 1.01 | locus YKL085W, strain MDH1, active compounds read low 1.01 | locus YKL160W, strain elf1, active compounds read low 1.02 | locus YKL190W, strain CNB1, active compounds read low 1.02 | locus YKR001C, strain vps1, active compounds read low 1.02 | locus YKR026C, strain gcn3, active compounds read low 1 | locus YKR091W, strain srl3, active compounds read low 1.01 | locus YLL001W, strain dnm1, active compounds read low 0.982 | locus YLL026W, active compounds read low 0.999 | locus YLL041C, strain sdh2, active compounds read low 1.01 | locus YLR027C, strain aat2, active compounds read low 0.99 | locus YLR039C, strain RIC1, active compounds read low 0.767 | locus YLR058C, strain SHM2, active compounds read low 1.01 | locus YLR102C, strain apc9, active compounds read low 1.01 | [6] 0.986 | locus YLR221C, strain rsa3, active compounds read low 0.991 | locus YLR258W, strain gsy2, active compounds read low 0.994 | locus YLR262C, strain YPT6, active compounds read low 0.831 | locus YLR268W, strain sec22, active compounds read low 1.03 | locus YLR320W, strain mms22, active compounds read low 1.02 | locus YLR330W, strain CHS5, active compounds read low 1.01 | locus YLR342W, strain FKS1 (second series), active compounds read low 1.02 | locus YLR342W, strain FKS1, active compounds read low 1.01 | locus YLR357W, strain rsc2, active compounds read low 1.04 | locus YLR370C, strain arc18, active compounds read low 1.02 | locus YLR371W, strain rom2, active compounds read low 1 | locus YLR384C, strain iki3, active compounds read low 0.99 | locus YLR418C, strain cdc73, active compounds read low 1.08 | locus YML016C, strain PPZ1, active compounds read low 0.995 | locus YML032C, strain rad52, active compounds read low 1 | locus YML120C, strain ndi1, active compounds read low 1.02 | locus YML124C, strain tub3, active compounds read low 1 | locus YMR058W, strain fet3, active compounds read low 1.01 | locus YMR078C, strain ctf18, active compounds read low 1.04 | locus YMR125W, strain sto1, active compounds read low 1.02 | locus YMR129W, active compounds read low 1 | locus YMR205C, strain PFK2, active compounds read low 1.02 | locus YMR223W, strain ubp8, active compounds read low 1.01 | locus YMR231W, strain pep5, active compounds read low 1.02 | locus YMR307W, strain GAS1, active compounds read low 1.12 | locus YNL067W, strain RPL9B, active compounds read low 1.03 | locus YNL071W, strain lat1, active compounds read low 1.02 | [7] 1 | locus YNL209W, strain ssb2, active compounds read low 1.01 | locus YNL233W, strain BNI4, active compounds read low 1.04 | locus YNL248C, strain rpa49, active compounds read low 1 | locus YNL250W, strain rad50, active compounds read low 1 | locus YNL271C, strain bni1, active compounds read low 1 | locus YNL298W, strain CLA4, active compounds read low 1.01 | locus YNL307C, strain MCK1, active compounds read low 1.04 | locus YNL322C, strain KRE1 (second series), active compounds read low 1.01 | locus YNR049C, strain mso1, active compounds read low 1 | locus YNR052C, strain pop2, active compounds read low 0.997 | locus YOL006C, strain TOP1, active compounds read low 1.14 | locus YOL012C, strain htz1 1.15 | locus YOL147C, strain pex11, active compounds read low 1.01 | locus YOR001W, strain rrp6, active compounds read low 0.969 | locus YOR061W, strain CKA2, active compounds read low 1.02 | locus YOR069W, strain VPS5, active compounds read low 1 | locus YOR070C, strain gyp1, active compounds read low 0.989 | locus YOR080W, strain dia2, active compounds read low 0.998 | locus YOR083W, strain WHI5, active compounds read low 1.02 | locus YOR106W, strain vam3, active compounds read low 1.02 | locus YOR136W, strain idh2, active compounds read low 1 | locus YOR144C, strain elg1, active compounds read low 1 | locus YOR184W, strain ser1, active compounds read low 1.04 | [8] 1.02 | locus YOR265W, strain rbl2, active compounds read low 1 | locus YOR270C, strain vph1, active compounds read low 1.04 | locus YOR290C, strain snf2, active compounds read low 1.03 | locus YOR316C, strain cot1, active compounds read low 1 | locus YPL051W, strain arl3, active compounds read low 0.985 | locus YPL055C, strain LGE1, active compounds read low 1.07 | locus YPL078C, strain atp4, active compounds read low 1.02 | locus YPL106C, strain sse1, active compounds read low 1.02 | locus YPL240C, strain hsp82, active compounds read low 1.01 | [9] 1.04 | locus YPR119W, strain clb2, active compounds read low 1 | locus YPR141C, strain kar3, active compounds read low 1.01 | locus YPR163C, strain tif3, active compounds read low 1.01 | locus YPR167C, strain met16, active compounds read low 0.995 | strain wtn01, active compounds read low 1.03

CC(C)CCCC(C)C1CCC2C3CC[C@H]4C[C@H](O)CC[C@]4(C)C3CC[C@]12C (stereo partly drawn)
inactive: [2] 0.98 | [3] 0.985 | [4] 0.992 | [5] 0.919 | [6] 0.985 | [7] 0.916 | [8] 0.991 | [9] 0.981

NCC(O)(CS(=O)(=O)O)c1ccc(Cl)cc1 (stereo not drawn)
inactive: locus YAL040C, strain CLN3, active compounds read low 1.07 | locus YCL061C, strain MRC1 (second series), active compounds read low 0.995 | [1] 1.02 | locus YER002W, strain NOP16, active compounds read low 1.02 | locus YGR078C, strain PAC10, active compounds read low 0.99 | locus YMR263W, strain SAP30, active compounds read low 1 | locus YNL153C, strain GIM3, active compounds read low 1 | locus YNL175C, strain NOP13, active compounds read low 0.979 | locus YNL197C, strain WHI3, active compounds read low 0.98 | locus YNL224C, strain SQS1, active compounds read low 1.01 | locus YOR083W, strain WHI5 (second series), active compounds read low 1 | locus YPL241C, strain CIN2, active compounds read low 1
